According to the supplement of paper PMC13380429:
Values without a mark were called inactive.

Test system: Vero E6 infected with SARS-CoV-2
Test: inhibition of SARS-CoV-2 cytopathic effect; higher = more antiviral protection, active = above 15
Conditions: 48 h

Compound | inhibition of SARS-CoV-2 cytopathic effect (1 nM) | inhibition of SARS-CoV-2 cytopathic effect (8.33 nM) | inhibition of SARS-CoV-2 cytopathic effect (100 nM) | inhibition of SARS-CoV-2 cytopathic effect (833.33 nM) | inhibition of SARS-CoV-2 cytopathic effect (10000 nM)
CC(=O)OCC(=O)[C@@]1(O)CC[C@H]2[C@@H]3CCC4=CC(=O)CC[C@]4(C)[C@@]3(F)[C@@H](O)C[C@@]21C | -1.46% | -0.43% | 0.97% | -0.24% | 0.57%
NNC(=O)CN1C(=O)CN=C(c2ccccc2)c2cc(Br)ccc21 [gidazepam] | 0.8% | 2.74% | 1.83% | 2.01% | 3.71%
Nc1nc(OCC2CCCCC2)c2nc[nH]c2n1 | 1.06% | 0.95% | -3.55% | 1.35% | -1.27%
CCCCOc1ccc(OCCCN2CCOCC2)cc1 [pramoxine] | -3.87% | -1.02% | -1.18% | -1.83% | 0.79%
O=S(=O)(O)c1ccc(-c2c3nc(c(-c4ccc(S(=O)(=O)O)cc4)c4ccc([nH]4)c(-c4ccc(S(=O)(=O)O)cc4)c4nc(c(-c5ccc(S(=O)(=O)O)cc5)c5ccc2[nH]5)C=C4)C=C3)cc1 | -2.9% | -2.68% | -5.47% | -6.51% | -7.03%
CNC(=O)Oc1cccc2ccccc12 [carbaril] | -0.49% | -0.59% | 0.05% | 1.22% | -0.51%
Nc1ccn([C@@H]2O[C@H](CO)[C@@H](O)C2(F)F)c(=O)n1 [gemcitabine] | 1.67% | 2.4% | -0.88% | -3.94% | 3.81%
CCCCCNC(=N)N/N=C/c1c[nH]c2ccc(OC)cc12 [tegaserod] | -2.52% | -0.54% | -3.2% | -3.82% | -1.44%
COc1ccc(CNC(=O)/C=C/c2ccc3[nH]cc(CCN(C)C)c3c2)cc1 | 2.58% | 0.05% | 1.04% | 1.72% | 2.86%
CCC(C)(CN(C)C)OC(=O)c1ccccc1 (stereo not given) [amyleine] | -1.14% | 0.02% | -0.24% | -8.42% | -0.23%
Nc1ncnc2c1c(-c1ccc(Cl)cc1)nn2-c1cccc(-c2cnnn2Cc2cccc(-c3ccccc3)c2)c1 | -2.81% | -0.01% | -1.05% | -2.27% | -0.83%
COc1ccc(OC)c(C(O)C(C)N)c1 (stereo not given) [methoxamine] | 0.07% | -0.09% | 1.61% | 3.81% | 0.66%
CC[N+](CC)(CCCNC1=CC(=O)C(NCCC[N+](CC)(CC)Cc2ccccc2)=CC1=O)Cc1ccccc1 [benzoquinonium-dibromide] | -1.79% | 1.05% | -2.22% | 0.21% | -1.78%
C[C@@H](O)[C@@H]1NC(=O)[C@H](CCCCN)NC(=O)[C@@H](Cc2c[nH]c3ccccc23)NC(=O)[C@H](Cc2ccccc2)NC(=O)[C@@H](NC(=O)[C@H](N)Cc2ccccc2)CSSC[C@@H](C(=O)N[C@H](CO)[C@@H](C)O)NC1=O [octreotide] | 2.23% | -0.63% | -1.24% | 3.26% | -1.58%
NC[C@@H](O)CC(=O)O [aminohydroxybutyric-acid] | -3.49% | -1.06% | -2.52% | -2.28% | -0.71%
CC(C)(O)c1ccccc1CC[C@@H](SCC1(CC(=O)O)CC1)c1cccc(/C=C/c2ccc3ccc(Cl)cc3n2)c1 [montelukast] | 0.18% | 0.4% | -0.23% | -0.66% | -4.23%
O=C(CCN1CCN(C(=O)OCc2cc(Cl)cc(Cl)c2)CC1)c1ccc2[nH]c(=O)oc2c1 | 3.18% | 5.29% | 2.77% | 4.56% | 1.71%
Cc1cccc(C)c1NC(=O)/N=C1\CCCN1C [xilobam] | -1.73% | -0.97% | 1.82% | -0.83% | 1.68%

Compound | inhibition of SARS-CoV-2 cytopathic effect (1 nM) | inhibition of SARS-CoV-2 cytopathic effect (8.33 nM) | inhibition of SARS-CoV-2 cytopathic effect (100 nM) | inhibition of SARS-CoV-2 cytopathic effect (833.33 nM) | inhibition of SARS-CoV-2 cytopathic effect (10000 nM)
C[C@H]1[C@H](C)CC[C@]2(C(=O)O)CC[C@]3(C)C(=CC[C@@H]4[C@@]5(C)C[C@@H](O)[C@H](O)[C@@](C)(CO)[C@@H]5CC[C@]43C)[C@H]12 [asiatic-acid] | -2.75% | -0.62% | -0.32% | 1.12% | -3.69%
CN1C/C=C/CCOc2cccc(c2)-c2ccnc(n2)Nc2cccc(c2)C1 | 5.51% | 0.11% | 0.3% | -10.7% | -9.98%
CCN(CC)CCOC(=O)C1(c2ccccc2)CCCC1 [caramiphen] | -4.57% | -4.75% | -1.97% | -0.96% | -3.45%
Cc1cccc2c1CC[C@H](CN1CCC(c3c(Cl)cccc3Cl)CC1)C[C@@H]2O | -2.92% | 0.72% | 4.25% | 1.11% | -8.51%
Nc1ccc(C(=O)Nc2cccc(-c3nc(N4CCOCC4)c4oc5ncccc5c4n3)c2)cn1 | -0.93% | -2.3% | -2.43% | 0% | 20.4% (active)
COc1c(O)cc2c(c1O)[C@@H]1O[C@H](CO)[C@@H](O)[C@H](O)[C@H]1OC2=O [bergenin] | -3.29% | -2.26% | -0.14% | 0.39% | -1.22%
CC1(C)S[C@@H]2[C@H](NC(=O)[C@H](N)c3ccccc3)C(=O)N2[C@H]1C(=O)O [ampicillin] | 0.57% | 1.76% | -0.8% | -1.53% | 0.38%
CN1C(C)(C)CCCC1(C)C [pempidine] | -2.83% | -0.7% | -4.34% | -1.68% | -2.1%
C/C(O)=C(\C#N)C(=O)Nc1ccc(C(F)(F)F)cc1 [teriflunomide] | 3.27% | 1.99% | 1.22% | -3.04% | 1.1%
CCOC(=O)[C@H](CCc1ccccc1)N[C@H]1CCc2ccccc2N(CC(=O)O)C1=O [benazepril] | 2.45% | 4.14% | 3.52% | -1.12% | 1.56%
C=Cc1cc(O)cc2nc(-c3ccc(O)c(F)c3)oc12 [prinaberel] | 0.2% | 0.74% | 1.61% | 0.55% | 0.56%
CC[N+](CC)(CC)CCC(O)(c1ccccc1)C1CCCCC1 (stereo not given) [tridihexethyl] | -1.22% | -1.31% | -0.23% | -1.37% | -1.87%
CN(CCCN1c2ccccc2CCc2ccccc21)CC(=O)c1ccc(Cl)cc1 [lofepramine] | 2.35% | -0.58% | 1.56% | 2.86% | 0.69%
O=C1CCC[C@@H]2[C@H]3CCCN4CCC[C@@H](CN12)[C@@H]34 [matrine] | -2.75% | -0.7% | -1.73% | -0.8% | -2.2%
CN[C@H](CC(C)C)C(=O)N[C@H]1C(=O)N[C@@H](CC(N)=O)C(=O)N[C@H]2C(=O)N[C@H]3C(=O)N[C@H](C(=O)N[C@H](C(=O)O)c4cc(O)cc(O)c4-c4cc3ccc4O)[C@H](O[C@H]3C[C@](C)(N)[C@@H](O)[C@H](C)O3)c3ccc(c(Cl)c3)Oc3cc2cc(c3O[C@@H]2O[C@H](CO)[C@@H](O)[C@H](O)[C@H]2O[C@H]2C[C@](C)(NCc3ccc(-c4ccc(Cl)cc4)cc3)[C@@H](O)[C@H](C)O2)Oc2ccc(cc2Cl)[C@H]1O [oritavancin] | 2.97% | 3.58% | -0.56% | 0.82% | 0.93%
C[C@H](NC(=O)CNC(=O)c1cccc(Cl)c1)c1ccccc1 | -3.1% | 0.31% | -4.2% | -1.91% | 0.27%
C[N+]1(C)CCc2cc3c(cc2[C@H]1[C@@H]1OC(=O)c2c1ccc1c2OCO1)OCO3 [bicuculline-methochloride-(-)] | -4.58% | 0.48% | 0.65% | 3.59% | -2.23%
C[n+]1c2cc(N)ccc2cc2ccc(N)cc21 [acriflavinium] | -3.77% | -2.4% | -2.84% | -0.42% | -5.69%
